# A selection: hits, their analogues and other compounds. The true share with any hit is near 7.5%.
# ELG1 genotoxic: inducers of genotoxicity in HEK293T ELG1-luciferase cells; HEK293T ELG1-luciferase reporter, luminescence, 16 h; Potency, µM (highest dose often 46 µM), without a hit: top-dose activity change, positive = activation, usual class: activators; 330,000 compounds, 1.3% hits; also: % of control where 0% means no effect; nearly all actives have a fitted effect of over 60% in size
#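 Luminescence read-out: rising ELG1-luciferase signal, reflecting elevated ELG1 protein under genetic stress, flags genotoxic compounds. Cells were treated for 16 hr at 37 °C before ONE-Glo detection.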
# KinaseGlo FLuc: blocks Kinase-Glo luciferase, a counter-screen artifact; 200,000 compounds, 0.28% hits; AID 1379; Q27757; Kinase-Glo luciferase, ATP luminescence, 8 min; Potency, µM (titrated, usually from 38.3 µM), for the others: top-dose activity change, negative = inhibition, actives largely listed as inhibitors; also: % is scaled to controls: 0 for no effect and ±100 for the full control effect; nearly all actives have a fitted effect of over 60% in size
#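 Kinase-Glo luciferase light output from ATP and luciferin was measured with 10 uM ATP, within the enzyme's linear range. Buffer: 50 mM imidazole pH 7.2, 50 mM KCl, 7 mM MgCl2, 0.01% Tween 20, 0.05% BSA; luminescence read after 8 min at ambient temperature.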
# SMN2 splice enh: increases expression of the SMN2 splice variant. 210,000 compounds, 2.8% hits. Potency, µM (top dose mostly 46.1 µM), inactives show at the highest dose activity change, positive = activation, usual class: activators. HEK293 SMN2-luciferase splicing reporter, luminescence, 30-36 h; also: % of control where 0% means no effect; nearly all actives have a fitted effect of over 55% in size
#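 HEK293 cells carry an SMN2 minigene-luciferase reporter in which exon 7 inclusion puts luciferase in frame. Cells were seeded at 2000 cells/well, attached for 10-12 hours, then exposed to compounds for 30-36 hours at 37C before ONE-Glo luminescence.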
# FLuc counter: counter-screen for miR-21 project: firefly luciferase inhibitors or activators | P08659 | purified FLuc, Km substrates, luminescence inhibition | Potency, µM (top dose mostly 57.5 µM), inactives show top-dose activity change, negative = inhibition, hits mostly inhibitors | 360,000 compounds, 6.9% hits;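 also: plate controls were vehicle for no effect and reference inhibitor for full effect; nearly all actives have a fitted effect of over 55% in size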
# Target sequence (P08659 whole entry, looked up): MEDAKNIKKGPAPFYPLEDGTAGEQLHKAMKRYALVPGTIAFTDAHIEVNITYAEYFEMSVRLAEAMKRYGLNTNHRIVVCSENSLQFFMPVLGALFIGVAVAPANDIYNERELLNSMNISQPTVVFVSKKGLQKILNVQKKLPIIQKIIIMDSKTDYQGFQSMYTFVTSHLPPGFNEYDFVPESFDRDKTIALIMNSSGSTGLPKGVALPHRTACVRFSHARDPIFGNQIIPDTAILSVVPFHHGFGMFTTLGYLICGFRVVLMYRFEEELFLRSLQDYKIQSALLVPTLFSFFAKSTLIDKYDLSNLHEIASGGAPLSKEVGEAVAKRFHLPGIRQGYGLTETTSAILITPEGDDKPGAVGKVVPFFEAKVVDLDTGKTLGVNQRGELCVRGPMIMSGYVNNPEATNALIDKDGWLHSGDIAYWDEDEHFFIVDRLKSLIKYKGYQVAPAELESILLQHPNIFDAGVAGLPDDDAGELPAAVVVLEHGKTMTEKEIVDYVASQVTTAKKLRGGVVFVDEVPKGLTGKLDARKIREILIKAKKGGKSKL
#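 Purified P. pyralis luciferase (10nM final) with 10uM D-luciferin and 10uM ATP (Km levels) in 50mM Tris acetate pH 7.5, 10mM Mg acetate, 0.01% Tween-20, 0.05% BSA; qHTS 6-point titration, ~60 µM downward; luminescence read.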
# Rab9 promoter act: Rab9 promoter activation. 320,000 compounds, 2.8% hits. Huh7 Rab9 promoter-luciferase reporter, luminescence, 24 h. AID 485297. Potency, µM (series often up to 9.22 µM), inactives show at the highest dose activation, negative = inhibition, most hits filed as activators; also: % of control where 0% means no effect; nearly all actives have a fitted effect of over 60% in size
#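 Measured in stably transfected Huh7 cells bearing a Rab9 promoter–luciferase construct: 24 h compound treatment at 37 °C, followed by luminescence detection.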
# NPC1 prom act: activators of NPC1 promoter | 320,000 compounds, 2.4% hits | AID 485313 | Huh7 NPC1 promoter luciferase reporter, 24 h | Potency, µM (top dose mostly 9.22 µM), without a hit: at the highest dose activation, usual class: activators; also: % of control where 0% means no effect; nearly all actives have a fitted effect of over 60% in size
#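 Huh7 reporter cells (NPC1 promoter driving luciferase) are dosed with compound for 24 h at 37 °C, 5% CO2; luciferase detection reagent is then added and luminescence measured after 10 min at ambient temperature.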
# * marks the source's active call; other numbers are inactive results; ? = inconclusive; nt = no result shown; [ ] = remark or other dose. Calls follow the shape of the dose curve; as a rule, active = well fitted curve in the direction sought with a large enough effect; inconclusive = small, poorly fitted or top-dose-only effect, or another doubt; inactive = no such curve, though single readings can be large; an effect the other way counts as inactive or inconclusive. Potency is read from the fitted curve at half-maximal effect.
SMILES,ELG1 genotoxic,KinaseGlo FLuc,SMN2 splice enh,FLuc counter,Rab9 promoter act,NPC1 prom act
Cc1ccsc1C(=O)Nc1ccccc1N1CCOCC1,-2.1%,-6.2%,5.7%,19µM*,-5.9%,6.1%
COc1ccc(-n2c(=O)c(C)nc3cnc(N4CCNCC4)nc32)cc1,nt,-0.1%,0.9%,nt,nt,nt
O=C(O)c1ccc(S(=O)(=O)N[C@H](Cc2c[nH]c3ccccc23)C(=O)O)cc1,nt,nt,nt,1.4%,6.3%,12.9%
NS(=O)(=O)c1ccc(NC(=O)c2csnn2)cc1,nt,nt,nt,-12.5%,nt,nt
N#Cc1ccccc1NC(=O)Nc1cccc(Cl)c1,nt,-8.8%,-8.7%,?,nt,nt
O=C(Nc1nccs1)C(=O)c1c[nH]c2ccccc12,8.2µM*,-6.5%,?,7.57µM*,3.16µM*,?
COc1cc2nc(Nc3cccc(F)c3)nc(N)c2cc1OC,-6.2%,nt,3.0%,?,0.2%,0.5%
Cc1ccc(/C=C/C(=O)Nn2cnnc2)cc1,8.8%,-7.8%,-6.3%,5.36µM*,-8.7%,-4.6%
COc1cc(/C=C2\SC(=S)N(NC(=O)c3ccc(O)c(OC)c3)C2=O)ccc1O,21.9%,nt,nt,1.35µM*,-1.9%,-0.3%
O=C(CSc1cn(CCNC(=O)c2cccc(C(F)(F)F)c2)c2ccccc12)Nc1ccc2c(c1)OCCO2,nt,nt,-40.4%,-16.7%,nt,nt
Cc1cccc(NC(=O)N2CCC3(CC2)Oc2ccccc2C(=O)N3Cc2ccccc2F)c1C,nt,nt,-2.7%,0.7%,nt,nt
O=C(Cn1c(=O)oc2cc(S(=O)(=O)N3CCCCCC3)ccc21)NCc1ccccc1Cl,nt,nt,nt,-14.7%,nt,nt
Cc1ccc2nc(-c3ccc4c(c3)NC(=O)CO4)cn2c1,?,nt,nt,0.849µM*,1.12µM*,1.58µM*
Cc1cc(C)n(-c2ccc(C(=O)Nc3ccc(S(=O)(=O)N(C)C)cc3)cc2)n1,-6.9%,0.5%,-67.6%,3.8%,-0.4%,-2.2%
O=C(Nc1nc2cc3c(cc2s1)OCO3)c1ccco1,4.2%,nt,nt,0.239µM*,0.224µM*,0.251µM*
O=C(Cc1cccs1)Nc1cccc(-c2nc3ccccc3o2)c1,0.5%,-0.4%,-5.6%,-6.5%,-2.6%,-1.4%
O=C(NCCN1CCOCC1)Nc1ccc(Cl)cc1,-5.3%,1.1%,7.08µM*,-2.8%,-1.6%,6.0%
COc1ccc2nc(N/C(N)=N/C(=S)Nc3cccc(C)c3)nc(C)c2c1,-4.0%,1.8%,-28.8%,?,-4.6%,-2.8%
COCCNC(=O)COc1ccccc1Cl,4.8%,1.1%,-12.3%,5.9%,0.3%,-3.8%
O=C(CSCc1ccc(F)cc1)Nc1ccccc1,8.6%,1.4%,6.4%,-21.8%,-2.2%,4.9%
CCNc1nc(N)nc(-c2cc(Cl)ccc2O)n1,?,-0.9%,11.2µM*,1.69µM*,1.26µM*,3.98µM*
COc1ccc(S(=O)(=O)Nc2cccc(-c3ccc(N4CCCCC4)nn3)c2)cc1F,nt,nt,nt,2.69µM*,nt,nt
COc1ccc(-c2nnc(SCc3nc4ccccc4s3)n2C(C)C)cc1,?,2.3%,28.8%,?,?,24.8%
CSc1ccc(/C=C/C(=O)c2c(O)cc(C)oc2=O)cc1,20.8%,nt,nt,4.26µM*,?,19.2%
CCOC(=O)c1c(C)oc2nc(C)nc(NCCc3ccc(SC)cc3)c12,nt,nt,nt,1.0%,nt,nt
Cc1ccc(NC(=O)CSc2nnc(-c3nnn(-c4ccc(F)cc4)c3C)o2)cc1Br,nt,nt,1.3%,?,nt,nt
O=C(CSCC(=O)Nc1nc(-c2ccc3c(c2)OCO3)cs1)Nc1nccs1,-0.4%,nt,nt,?,24.7%,24.7%
Cc1cccc(-c2nc(=S)c3c(o2)CCCC3)c1,?,-11.2%,11.2µM*,3.38µM*,1.41µM*,1.41µM*
CN(C)S(=O)(=O)c1cccc(NC(=S)NC(=O)c2ccco2)c1,10.7%,nt,nt,?,3.55µM*,?
O=C(Nc1cccc(NC(=O)c2ccco2)c1)c1ccc([N+](=O)[O-])cc1,-2.3%,nt,nt,2.6%,-7.4%,-2.9%

# Bioassay records from PubChem.
